# Data from PubChem BioAssay (Tox21).
# Values without a mark were called inactive. Results filed as inconclusive are left out. A call without a number means that no potency is given here. Active and inactive are the calls of the source. Unless noted, calls follow the shape of the dose curve; as a rule, active = well fitted curve in the direction sought with a large enough effect in the repeat runs; inconclusive = weak or mixed curves; inactive = no such curve, though single readings can be large; an effect the other way counts as inactive or inconclusive.
# Columns and labels:
# [1] = qHTS assay to identify small molecule antagonists of the androgen receptor (AR) signaling pathway using the MDA cell line in the presence of 0.5 nM R1881 - cell viability counter screen (AID 1259242); also: nearly all actives have a fitted effect of over 45% in size; also: potency is read from the fitted curve at half-maximal effect
# Summary of the method: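 Live-cell protease activity was measured by CellTiter-Fluor fluorescence after 30 min. Before that, MDA-kb2 MMTV-luciferase cells had 16 hr at 37C without CO2, exposed to test compounds and 0.5 nM R1881 final.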
# [2] = molecular target: Estrogen receptor (Homo sapiens) (UniProt P03372); assay: qHTS assay to identify small molecule antagonists of the estrogen receptor alpha (ER-alpha) signaling pathway using the BG1 cell line in the presence of 0.1 nM 17-beta-estradiol (AID 1259244); also: nearly all actives have a fitted effect of over 50% in size; also: potency is read from the fitted curve at half-maximal effect
# Estrogen receptor (Homo sapiens), sequence (P03372 whole entry, looked up): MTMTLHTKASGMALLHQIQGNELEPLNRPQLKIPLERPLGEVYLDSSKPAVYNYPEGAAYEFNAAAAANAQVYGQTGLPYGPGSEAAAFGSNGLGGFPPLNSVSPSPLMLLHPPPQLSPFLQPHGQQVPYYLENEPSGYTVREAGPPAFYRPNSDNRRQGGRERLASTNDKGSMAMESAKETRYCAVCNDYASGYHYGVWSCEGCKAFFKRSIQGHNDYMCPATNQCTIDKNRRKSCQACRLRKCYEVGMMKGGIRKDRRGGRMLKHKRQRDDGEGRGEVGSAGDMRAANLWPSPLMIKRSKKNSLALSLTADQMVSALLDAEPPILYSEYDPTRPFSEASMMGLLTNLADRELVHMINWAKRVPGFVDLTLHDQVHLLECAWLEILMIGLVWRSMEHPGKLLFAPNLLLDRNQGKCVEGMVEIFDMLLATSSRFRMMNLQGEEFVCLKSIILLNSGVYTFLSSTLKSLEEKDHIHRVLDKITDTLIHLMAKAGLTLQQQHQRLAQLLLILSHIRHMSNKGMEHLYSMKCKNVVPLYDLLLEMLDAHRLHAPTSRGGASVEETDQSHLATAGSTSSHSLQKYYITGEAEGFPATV
# Summary of the method: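 Luciferase luminescence (ONE-Glo, 30 min at room temperature) was read after 22 hr at 37C exposure to compounds plus 17beta-estradiol at 0.1 nM final. Cells were VM7Luc4E2 with endogenous ER-alpha and an ERE-driven luciferase, pre-cultured 5 days in hormone-depleted medium.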
# [3] = qHTS assay to identify small molecule HDAC inhibitors (AID 1259364); also: top concentration of the series differs between compounds; nearly all actives have a fitted effect of over 45% in size
# Summary of the method: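 Luminescence read after 30 min room-temperature HDAC-Glo incubation measures cellular class I/II HDAC activity. Compounds were applied for 2 hr at 37 C to HCT-116 wild-type cells seeded the day before.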
# [4] = qHTS assay to identify small molecule HDAC inhibitors - cell viability counter screen (AID 1259365); also: series mostly up to about 92 µM; nearly all actives have a fitted effect of over 50% in size
# Summary of the method: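 HCT-116 wild-type, overnight attachment; 2hr drug exposure, 37C; CellTiter-Glo luminescent ATP readout after 30min RT.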
# [5] = qHTS assay to identify small molecule agonists of the sonic hedgehog signaling (Shh) pathway - cell viability counter screen (AID 1259366); also: nearly all actives have a fitted effect of over 50% in size; also: potency is read from the fitted curve at half-maximal effect
# Summary of the method: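 Compounds in DMSO were pin-transferred onto 3T3 Gli1-Luc cells that had settled 4hr; plates then stood 24hr at 37C and 5% CO2. One hour before the end, CellTiter-Fluor was added and fluorescence recorded.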
# [6] = qHTS assay to identify small molecule antagonists of the sonic hedgehog signaling (Shh) pathway - cell viability counter screen (AID 1259367); also: nearly all actives have a fitted effect of over 55% in size; also: potency is read from the fitted curve at half-maximal effect
# Summary of the method: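 Conditioned medium drove Shh signaling in 3T3 Gli1-Luc cells exposed to compounds at 37C and 5% CO2. Viability was determined from CellTiter-Fluor fluorescence, with reagent incubated 1 hr after 23 hr of treatment.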
# [7] = qHTS assay to identify small molecule agonists of the sonic hedgehog signaling (Shh) pathway (AID 1259368; calls by dose curve;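 also: NIH/3T3-derived 3T3Gli1-Luc cells carrying a stable Gli1-driven firefly luciferase reporter; series mostly up to about 92 µM; nearly all actives have a fitted effect of over 15% in size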)
# Summary of the method: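 Luminescence was read after 30 min at room temperature with luciferase reagent. Before that, 3T3Gli1-Luc cells (NIH/3T3 clone, stable Gli1-Luc reporter; 2,000/well) were exposed to compounds for 24 hr at 37C, 5% CO2, compounds being added 4 hr post-plating.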
# [8] = qHTS assay to identify small molecule antagonists of the sonic hedgehog signaling (Shh) pathway (AID 1259369; calls by dose curve; also: nearly all actives have a fitted effect of over 45% in size; also: potency is read from the fitted curve at half-maximal effect)
# Summary of the method: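 Antagonist mode: compound added to 3T3 Gli1-Luc cells followed by conditioned-medium stimulation, 24 h at 37 C, 5% CO2. Inhibition taken as loss of Gli1-driven luciferase luminescence.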
# [9] = qHTS assay to identify small molecule phospholipidosis (PLD) inducers (AID 1259344; active = well fitted curve in the direction sought with a large enough effect; an effect the other way counts as inactive or inconclusive)
# Summary of the method: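 After 4 h attachment on collagen I, HepG2 cells were dosed with compound alongside LipidTOX Red, kept 24 h at 37 C, fixed, and imaged for lamellar phospholipid pits.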
Structure (SMILES),Potency [1],Potency [2],Potency [3],Potency [4],Potency [5],Potency [6],Potency [7],Potency [8],outcome [9],PLD induction [9]
N#Cc1ccc(N(CC(N)=O)CC(F)(F)F)cc1C(F)(F)F,inactive,inactive,inactive,inactive,inactive,inactive,inactive,inactive,–,–
O=Cc1ccccc1,inactive,–,inactive,inactive,inactive,–,inactive,inactive,inactive,–
CN1[C@@H]2CC[C@H]1CC(O)C2 (some centres undefined),inactive,inactive,inactive,–,inactive,–,inactive,–,–,–
CC[C@]1(O)CC[C@H]2[C@@H]3CCC4=CCCC[C@@H]4[C@H]3CC[C@@]21C,inactive,–,inactive,inactive,inactive,inactive,inactive,13300 nM (active),inactive,–
O=C(N[C@@H]1N=C(c2ccccc2F)c2cccc3c2N(CC3)C1=O)c1cc2ccccc2[nH]1,inactive,–,–,inactive,inactive,–,inactive,–,–,-5.27% [at 0.306 µM]
CCN(CC)CCN1C(=O)CN=C(c2ccccc2F)c2cc(Cl)ccc21,inactive,inactive,inactive,inactive,–,inactive,inactive,–,–,–
C[N+]1(C)[C@@H]2CC[C@H]1CC(OC(=O)C(CO)c1ccccc1)C2 (some centres undefined),inactive,–,inactive,inactive,–,–,inactive,–,inactive,–
Cc1cc2c3c(c1)C(c1ccccc1)=N[C@@H](NC(=O)c1ccncc1)C(=O)N3CC2,inactive,inactive,inactive,–,inactive,inactive,inactive,–,–,–
CCCCC/C=C\C/C=C\C/C=C\C/C=C\CCCC(=O)NCC(=O)O,inactive,–,inactive,inactive,inactive,–,inactive,inactive,–,0.136% [at 3.15 µM]
Nc1nc(N)nc(Cl)n1,inactive,inactive,inactive,–,inactive,inactive,inactive,inactive,–,–
COc1ccc2[nH]cc(CCN(C(C)C)C(C)C)c2c1,inactive,–,inactive,inactive,–,inactive,inactive,inactive,inactive,–
CN(C)CCc1c[nH]c2ccccc12,inactive,–,inactive,inactive,–,–,inactive,inactive,inactive,–
Clc1ccc(C2(Cn3cncn3)OCCO2)c(Cl)c1,inactive,–,inactive,inactive,inactive,inactive,inactive,inactive,inactive,–
O=C(N[C@H]1N=C(c2ccccc2F)c2cccc3c2N(CC3)C1=O)c1cc2ccccc2[nH]1,inactive,–,inactive,inactive,inactive,inactive,inactive,–,inactive,–
Nc1ccccc1-c1ccccc1,inactive,inactive,–,inactive,inactive,inactive,inactive,inactive,–,–
ClCBr,inactive,inactive,inactive,inactive,–,inactive,inactive,inactive,–,–
COC(=O)N(OC)c1ccccc1COc1ccn(-c2ccc(Cl)cc2)n1,2170 nM (active),686 nM (active),inactive,inactive,–,inactive,inactive,68.6 nM (active),–,–
CCC[CH2][Sn]([CH2]CCC)([O]C(C)=O)[O]C(C)=O,347 nM (active),617 nM (active),inactive,–,6170 nM (active),27600 nM (active),inactive,–,–,–
CCOP(=O)(Sc1ccccc1)Sc1ccccc1,inactive,inactive,inactive,–,inactive,inactive,inactive,inactive,–,–
OCC(Br)CBr (centres undefined),inactive,inactive,inactive,–,inactive,inactive,inactive,–,–,–
[F][Sn]([c]1ccccc1)([c]1ccccc1)[c]1ccccc1,2170 nM (active),2730 nM (active),–,–,96.9 nM (active),154 nM (active),inactive,–,–,–
Oc1ccc2[nH]cc(CCCCN3CC=C(c4ccccc4)CC3)c2c1,inactive,–,inactive,inactive,–,inactive,inactive,3350 nM (active),inactive,–
CCC(C)c1cccc(C(C)CC)c1O (centres undefined),inactive,inactive,inactive,inactive,–,inactive,inactive,inactive,–,–
COc1ccc2c3c1O[C@H]1[C@H](O)CC[C@H]4[C@@H](C2)N(C)CC[C@@]341,inactive,–,inactive,–,inactive,inactive,inactive,–,inactive,–
ClC1=C(Cl)[C@]2(Cl)[C@H]3[C@H]([C@@H]4C=C[C@H]3C4)[C@@]1(Cl)C2(Cl)Cl,inactive,inactive,inactive,–,inactive,inactive,inactive,inactive,–,–
Brc1ccc(Oc2ccc(Br)cc2Br)c(Br)c1,inactive,inactive,–,inactive,inactive,inactive,inactive,inactive,–,–
CC(Cc1ccc(OCC(=O)O)cc1)NCC(O)c1csc(C(F)(F)F)n1 (centres undefined),inactive,inactive,inactive,inactive,–,3860 nM (active),inactive,inactive,–,–
CC(C)(C)c1ccc(OP(=O)(Oc2ccccc2)Oc2ccccc2)cc1,inactive,inactive,inactive,inactive,–,–,inactive,–,–,–
c1ccc(Nc2ccc(Nc3ccccc3)cc2)cc1,inactive,inactive,inactive,–,–,inactive,–,–,–,–
CSC(=O)c1c(C(F)F)nc(C(F)(F)F)c(C(=O)SC)c1CC(C)C,inactive,inactive,inactive,–,inactive,inactive,inactive,inactive,–,–
